# Over roughly 8,300 sequences, “log2 fold change of degron read counts, EGFP-low vs EGFP+ sorted cells (limma voom), compound-induced degradation” has its median near -1.1; the highest 2% begin near 3.2. The full list was thinned out, with the highest values kept by preference.
# T1: CRBN, Q96SW2
# T1 chain: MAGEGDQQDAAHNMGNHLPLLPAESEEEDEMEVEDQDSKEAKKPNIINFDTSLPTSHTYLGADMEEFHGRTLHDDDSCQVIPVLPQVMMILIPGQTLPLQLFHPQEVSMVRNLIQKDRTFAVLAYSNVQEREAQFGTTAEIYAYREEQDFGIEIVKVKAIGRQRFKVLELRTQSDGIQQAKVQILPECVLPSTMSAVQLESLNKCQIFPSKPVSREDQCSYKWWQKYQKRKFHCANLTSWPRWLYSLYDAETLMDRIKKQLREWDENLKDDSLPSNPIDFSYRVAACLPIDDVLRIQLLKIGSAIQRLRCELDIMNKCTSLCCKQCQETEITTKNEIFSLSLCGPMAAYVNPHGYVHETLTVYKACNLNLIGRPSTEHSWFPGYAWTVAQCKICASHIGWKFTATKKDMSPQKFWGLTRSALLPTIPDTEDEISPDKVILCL
# Target: T1, CRBN, Q96SW2
# Assay: log2 fold change of degron read counts, EGFP-low vs EGFP+ sorted cells (limma voom), compound-induced degradation; higher = more compound-induced degradation of the degron-EGFP fusion; degrons are variants of IKZF1/3 zinc finger 2; compound dose not given here
# Conditions: Jurkat, 18 h
# Method: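 Pooled library of 8380 IKZF3 ZF2 degron mutants (positions 146-167 varied within the IKZF3 130-189 degron; only the varied core is printed, flanks not printed) fused to EGFP with IRES-mCherry, lentivirally expressed in Jurkat cells. mCherry+ cells were treated with one IMiD compound for 18 h (dose not stated) and FACS-sorted into EGFP-low and EGFP+ populations. Degron sequences were counted by NGS, and log2FC (EGFP-low vs EGFP+) was estimated by limma voom over 3 biological replicates.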
# [1] = compound: compound 19 (5-tert-butyl-thalidomide)
# [2] = compound: compound 22 (5-morpholino-thalidomide)
# [3] = compound: compound 33 (diphenyl IMiD analogue)
# 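Also: pooled lentiviral library of zinc finger degron-EGFP fusions in mCherry-positive Jurkat cells, FACS-sorted after compound exposure, with degron abundance counted by next-generation sequencing.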
Sequence,log2 fold change of degron read counts [1],log2 fold change of degron read counts [2],log2 fold change of degron read counts [3],log2 fold change of degron read counts (compound: thalidomide)
"FSCNQCGRCFTQKGNLLRHIKL [46F_47S_49N_50Q_52G_53R_54C_55F_67L_, Q9UKT9]",-2.78,-2.88,-2.83,-2.73
"FNCPQCGADFTQKGNLLRHIKL [46F_47N_49P_50Q_52G_53A_54D_55F_67L_, Q9UKT9]",-3.44,-3.57,-2.75,-3.69
"FFCNICGAEFTQKGNLLRHIKL [46F_47F_49N_50I_52G_53A_54E_55F_67L_, Q9UKT9]",1.77,1.94,0.373,-0.454
"FSCPICGHQFTQKGNLLRHIKL [46F_47S_49P_50I_52G_53H_54Q_55F_67L_, Q9UKT9]",-2.3,-3.17,-1.53,-1.82
"FSCNQCGRDFTQKGNLLRHIKL [46F_47S_49N_50Q_52G_53R_54D_55F_67L_, Q9UKT9]",-3.12,-4.04,-2.59,-2.97
"LFCNQCGFNCTQKGNLLRHIKL [46L_47F_49N_50Q_52G_53F_54N_55C_67L_, Q9UKT9]",-1.81,-1.88,-1.92,-1.45
"FECNQCGAHFTQKGNLLRHIKL [46F_47E_49N_50Q_52G_53A_54H_55F_67L_, Q9UKT9]",-2.49,-3.01,-2.49,-2.34
"FMCEICGAIFTQKGNLLRHIKL [46F_47M_49E_50I_52G_53A_54I_55F_67L_, Q9UKT9]",-1.18,-0.577,2.14,0.96
"FQCEICGAIFTQKGNLLRHIKL [46F_47Q_49E_50I_52G_53A_54I_55F_67L_, Q9UKT9]",-0.255,3.16,2.84,3.68
"FCCEICGAIFTQKGNLLRHIKL [46F_47C_49E_50I_52G_53A_54I_55F_67L_, Q9UKT9]",1.48,1.57,2.5,1.97
